# Data as given in PubChem BioAssay (NCATS).
# Records with an inconclusive call do not appear. A number with no mark means an inactive call. Activity calls are given as the source filed them. Calls follow the shape of the dose curve; as a rule, active = well fitted curve in the direction sought with a large enough effect; inconclusive = small, poorly fitted or top-dose-only effect, or another doubt; inactive = no such curve, though single readings can be large; an effect the other way counts as inactive or inconclusive.
# Test: Primary qHTS for inhibitors of nuclear receptor binding SET domain protein 2 (NSD2) in an isogenic RCH-ACV NSD2 p.E1099K mutant (9B) (AID 1645876)
# Details: RCH-ACV NSD2 E1099K (9B) viability, CellTiter-Glo, 72 h; series mostly up to 44.9 µM; activity change, negative = viability loss: at the top concentration
# % is scaled to controls: 0 for no effect and ±100 for the full control effect; potency is read from the fitted curve at half-maximal effect.
# Also: nearly all actives have a fitted effect of over 70% in size.
Compound,"activity change, negative = viability loss [%]",outcome,Potency
CCC(=O)O[C@@H]1C=C2CCC3C(CCC4(C)C3CC[C@@H]4OC(=O)CC)C2CC1 (stereo partly drawn),-19.8,–,–
CC[C@@H](C(N)=O)N1CCCC1=O,–,inactive,–
NC1=NC(=O)N2CC12 (stereo not drawn),-26,–,–
CCc1c(C(=O)C(N)=O)c2c(OCC(=O)O)cccc2n1Cc1ccccc1,5.95,–,–
COc1ccc(C(=O)c2c(C)n(CCN3CCOCC3)c3cc(I)ccc23)cc1,–,–,18.6 µM (active)
O=C(N[C@H]1CN2CCC1CC2)c1ccc(Cl)cc1,–,–,inactive
O=C(Nc1ccncc1)C(=O)c1cn(Cc2ccc(Cl)cc2)c2ccccc12,–,–,0.263 µM (active)
CCCN1CCO[C@@H]2c3cc(O)ccc3OC[C@H]21,6.19,–,–
CCOP(=O)(OCC)C(C)NC(=O)N(CCCl)N=O (stereo not drawn),–,inactive,–

# Test: Primary qHTS for inhibitors of nuclear receptor binding SET domain protein 2 (NSD2) in an RCH-ACV wild type WT cells (2C) (AID 1645877)
# Details: RCH-ACV (leukaemia line) NSD2 WT (2C) viability, CellTiter-Glo, 72 h; series mostly up to 44.9 µM; activity change, negative = cell killing: at the top concentration
Compound,"activity change, negative = cell killing [%]",outcome,Potency
CC[C@@H](C(N)=O)N1CCCC1=O,7.45,–,–
NC1=NC(=O)N2CC12 (stereo not drawn),-29.9,–,–
CN(C)[C@@H]1C(=O)C(C(N)=O)=C(O)[C@@]2(O)C(=O)C3=C(O)c4c(O)cccc4[C@@](C)(O)[C@H]3[C@H](O)[C@@H]12,–,inactive,–
CCc1c(C(=O)C(N)=O)c2c(OCC(=O)O)cccc2n1Cc1ccccc1,–,inactive,–
COc1ccc(C(=O)c2c(C)n(CCN3CCOCC3)c3cc(I)ccc23)cc1,–,–,14.8 µM (active)
O=C(N[C@H]1CN2CCC1CC2)c1ccc(Cl)cc1,–,–,inactive
O=C(Nc1ccncc1)C(=O)c1cn(Cc2ccc(Cl)cc2)c2ccccc12,–,–,0.235 µM (active)
CCCN1CCO[C@@H]2c3cc(O)ccc3OC[C@H]21,6.45,–,–
CCOP(=O)(OCC)C(C)NC(=O)N(CCCl)N=O (stereo not drawn),–,inactive,–
